Out of some 31,000 sequences screened, about 1,400 (4.5%) were called active. This is one part of a sample in which actives are shown more often than they occur. Values without a mark were called inactive.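 How the source made its calls: active means median seed-adjusted z-score above 1 or below -1; inactive means the rest.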
Assay: Novel Modifiers of Survival Motor Neuron (SMN) Protein: Gene Identification via Genome-wide siRNA Screen;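 further: luminescence tracks full-length SMN protein made from the SMN2 reporter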
Details: HEK293T SMN2-luciferase reporter, siRNA knockdown, 72 h; actives lie on both sides
How it was run: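 HEK293T cells stably expressing an SMN2 splicing/cDNA-luciferase reporter were reverse-transfected with a druggable-genome siRNA library and read by luminescence at 72 hours; hits defined by MAD score above 1.0 or below -1.0.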

Row | Sequence | median seed-adjusted z-score
1 | GCGCUUCUGGUGUACGACATT against RAB17 | 0.473
2 | CACCUCUAAUCAUCGAUGATT against UAP1 | 0.0411
3 | GGCUGUCCGACUCAACAUATT against SIGLEC12 | 0.226
4 | GAGACAACAUGAAUGACAATT against CHGB | -1.29 (active)
5 | CCUUACCUGUAAACAGAGATT against ESR2 | -1.1 (active)
6 | GAUUUUGUGCGAUCCAUAATT against CBARA1 | -0.0426
7 | GGCUGUACAUAGUCCUUUUTT against SNRPB | -3.17 (active)
8 | CCAACCUUCUGAAUACGUUTT against GPR126 | -0.243
9 | AGAGCACCAGAAGACACAATT against GJC3 | -0.137
10 | AGAUGGAAGCGAAAACUGATT against NFATC1 | 0.00712
11 | CCUAUUCACUUUACACUGUTT against AKR7A2 | 0.192
12 | CCAUUGGGCUAUGACCUGATT against ACOT4 | -0.158
13 | GGGUUUUCAUUCAGAUGAATT against MLL4 | -0.259
14 | GCAAGACCUAAGCAAACUATT against BXDC1 | 0.173
15 | GAGUUUUUAUGGACUCUCATT against GRIK4 | 0.249
16 | GUGUAUUACCUGAGAAUCATT against CYP24A1 | 0.136
17 | CAGUGGGAACGACAACUUUTT against HNRPA1P4 | -0.906
18 | GAAACUUUCAUUACGUAUATT against SNX7 | 0.146
19 | GGAGAGAGCUCUCACAUCUTT against PPT1 | 0.727
20 | CACGCAGAGUUACCGAAAATT against SPEN | -1.69 (active)
21 | AUGUACAAGUGUCAGCUAATT against VEGFC | -0.41
22 | GAAUUUGCGAUGUACUUAATT against CSNK1A1 | -0.608

Row | Sequence | median seed-adjusted z-score
23 | GGGCAGUUGAUGAACGAAUTT against COG2 | 0.791
24 | GUGUGAUGGUUGUAAACGATT against ZMYM6 | -0.355
25 | CGGUGCUCCCUGUCAUAAATT against CCR2 | -0.00107
26 | GAGCAGAUCUUUUUAUGCATT against ZNF664 | 1.08 (active)
27 | CAAUCCAGGUGAUCGCAAATT against TPMT | 0.19
28 | GCAGGGCAGUAAUCCUCAUTT against DLX6 | 0.0275
29 | CGUGAUUGACUAUGAGGAATT against GRM6 | -0.0544
30 | UACCUGUGGUCAUUCCUUATT against HHATL | 0.497
31 | CGGUAUCAUUACUGGAUAATT against LNPEP | -0.386
32 | GCAUAGACACCAUCAUCAATT against GCLC | -0.21
33 | AGAUGAGAACUCUAAGCAATT against CHRM2 | 0.053
34 | CUAUCGACAUCAAGAGUUUTT against PSPC1 | 0.0612
35 | GUAUACUCCAGAACAAGUATT against ALDOB | -1.34 (active)
36 | GCAAGGCAAUGCAAACGAATT against DDX43 | -0.452
37 | GCUUUGGAAGGGUUUGAUATT against DCT | -0.184
38 | CCAAGUUUAUAUCAUAUUATT against GNG4 | -0.188
39 | GCCCGAAAGAGAAAGCGAATT against POU5F1 | 0.0495
40 | GAUUGGACCUAACAAUGGATT against NEIL3 | 0.0736
41 | GCACUGGAGAAGUAUGUGATT against ALOX12B | 0.0071
42 | CCAAGAUUGUCACUCUGGATT against E2F7 | -0.0972
43 | GGGAAGUCUUUUAAUCGUATT against ZNF780B | -0.332
44 | GAGCGAAGAUGUCCGAAAATT against MIPEP | -0.169

Row | Sequence | median seed-adjusted z-score
45 | UGGUCCGACUGGUACGACATT against TAC1 | 0.0499
46 | AGAUGGUCCAAGAUCCAGATT against CHRM4 | -0.856
47 | CAGUCUUGAUUCCACUGAATT against PCDHA3 | 0.311
48 | ACUUCUACACGUUUCCAAATT against THAP11 | -1.36 (active)
49 | GCGUGUCAGCUGUUCAUUATT against OSBPL5 | 0.638
50 | CCCUGGACGCUGAUGAGUUTT against CAPS | -1.25 (active)
51 | GAAGGAAUGAAAUCCGGAATT against TRIM8 | -0.296
52 | GGGUGCACCAGAAACAUUATT against VEZF1 | 0.974
53 | CCUUGAUCAUCGACAUUCUTT against GIT1 | -0.307
54 | GCAUGCUCAUGGGUUACAATT against ZNF451 | 0
55 | GACUCCCUGCUUUCAAUAATT against SALL2 | 0.504
56 | AAUUCGAGCUGGUGCCAUCTT against MYCL1 | 0.0658
57 | CCCAGUCUGUGAAACCGAATT against JMJD3 | 0.871
58 | GGCUGAGAUGCGUCGUAAATT against ARCN1 | -1.25 (active)
59 | ACAUGGACGUGAAAGGGAATT against WFIKKN2 | -0.353
60 | GCACAACACUCGCUCCAAUTT against GLT8D1 | 1.22 (active)
61 | GAUCAACUGUGGAAAUAUUTT against KISS1R | -0.299
62 | CCAUCGAGUUCAUCGAUAATT against DUSP8 | -0.0326
63 | GCAUGCUGUUAGCCGAUAATT against TOMM70A | 0.0717
64 | GGACGAAGGACGUGCUGUUTT against SHC2 | -0.207
65 | GCCGCAACAUGGAAGUACATT against MAPK8IP3 | 0.734
66 | CGUCCAUGUUUAUCUACAATT against ENTPD2 | 0.0319

Row | Sequence | median seed-adjusted z-score
67 | GCAAGGCUUUUGACGUAGATT against MAP3K6 | 0
68 | CAAACGACCUUUGCCCAAATT against MED17 | -2.06 (active)
69 | GGACGGCUUUCUGCAAAGATT against GLRA2 | -0.927
70 | CGAAGCUAGUGGAACAGUATT against SF3A1 | -1.09 (active)
71 | GCCUAGAUGAGCGAAUUUATT against LSM3 | -1.36 (active)
72 | CAUCAGUCAUAAUGCCUAUTT against MAP1D | 0.155
73 | GCAGUUAACACUCAAGGAATT against MKKS | 1.03 (active)
74 | GCAAAUCAGAGGUUCAGAUTT against SQLE | -1.14 (active)
75 | GCACUAAGAGUGACGUGUATT against PSKH1 | -2.03 (active)
76 | GUCAUUUCUUUACCCAAGATT against NUDT5 | 0.228
77 | GGAUGCACUUUGUCCGAAATT against SPATA5 | -1.04 (active)
78 | ACAGUCUUGUGAUCAGAAATT against UHRF1 | 0.231
79 | GAAGAGAUGUUCAACUGCATT against RAB35 | 0.317
80 | GCACUGAUGUAAAUUACUUTT against RAB6C | -1.08 (active)
81 | GGAGACCAACUGCAACUUUTT against ZACN | 0.065
82 | CCUCAACUCUUAUAUUACATT against ZNF595 | 0.102
83 | GCUCCCAUCAUGUACGUUUTT against GPR155 | 0.0681
84 | GUGCUAAUCUCAAUACCGATT against ZRANB1 | -0.347
85 | GGAUGUUAGUAAACUCUCUTT against PSMA4 | 0
86 | GAAUCACCAGCUAAACUAUTT against STARD6 | 0.0605
87 | AGCUGGGCUUUAUCGUGGATT against P2RX2 | 0.0454
88 | GCAGCUGUAUAAGUUACUATT against NFKB1 | 0.31

Row | Sequence | median seed-adjusted z-score
89 | CCAUCGACAUUGAAACCUUTT against PITPNM2 | 0.275
90 | CGUGGAAUACUAGAGCAAATT against ACTL6A | 1.11 (active)
91 | CCAUCUACCAGCUAAUCAATT against PIK3C2G | 0.0251
92 | GAGAUUUGAUGAGAAGAGATT against MMP3 | 0.0592
93 | CAAUAGUAAAGGGAUAUAATT against MED27 | -1.62 (active)
94 | GAUGGAUCUUUACAGUUGATT against METTL4 | 0.244
95 | GGAACAUAGUCUUCAGGUATT against KIF20A | 0.906
96 | CCCAGAGCUUCAAAGUGUATT against HSD17B1 | -0.569
97 | GGGUUAGACGGAUACAAGATT against LILRA2 | -0.103
98 | GGUGCGGAGAGAUGAGAUATT against PPM1M | 0
99 | GGAGCACAGAGGCUCAGAATT against TNFRSF13B | 0.152
100 | GCUCAUGGUUGAUGAUUCUTT against RABGGTA | -0.0601
101 | GGUCACGGAUUGCUUUUUATT against DUS1L | 0.0698
102 | CCAUCGGACUGACAGUGAATT against COPZ1 | -1.02 (active)
103 | CAUUUUAGAUGGGCACAAUTT against GOSR2 | -1.25 (active)
104 | GCAGUUCGAGAAGAACUUUTT against LMBR1 | 0.236
105 | GAGUGGGAAUGGUCAGGCUTT against ADORA2B | -0.471
106 | GAAUCUAUGAGAUGAACAATT against LDB2 | -0.0847
107 | GUUGUGGUCUGAUCAGUUATT against TUBA1A | 0.284
108 | GGAUCUAUAGUGAUUGUCATT against TFRC | 0.019

Reference: PubChem BioAssay AID1347426 (Functional Genomics Laboratory (NCATS/FGL), 2020)
